Data published in PubChem BioAssay.

Molecular target: Tumor necrosis factor receptor superfamily member 10B (Homo sapiens) (UniProt O14763)
Assay: caspase-8 TRAIL sensitization, hit retest, confirmation, cell-based, NB7+caspase-8, with/without TRAIL, luminescence panel (AID 651596)
Conditions: NB7 neuroblastoma + caspase-8, TRAIL sensitization, luminescence viability, with TRAIL, mean of runs, at 10 µM, stronger effect = higher value; in the data active = activity above about 50%; inactive = the rest

Sequence of Tumor necrosis factor receptor superfamily member 10B (Homo sapiens) (O14763 whole entry, looked up): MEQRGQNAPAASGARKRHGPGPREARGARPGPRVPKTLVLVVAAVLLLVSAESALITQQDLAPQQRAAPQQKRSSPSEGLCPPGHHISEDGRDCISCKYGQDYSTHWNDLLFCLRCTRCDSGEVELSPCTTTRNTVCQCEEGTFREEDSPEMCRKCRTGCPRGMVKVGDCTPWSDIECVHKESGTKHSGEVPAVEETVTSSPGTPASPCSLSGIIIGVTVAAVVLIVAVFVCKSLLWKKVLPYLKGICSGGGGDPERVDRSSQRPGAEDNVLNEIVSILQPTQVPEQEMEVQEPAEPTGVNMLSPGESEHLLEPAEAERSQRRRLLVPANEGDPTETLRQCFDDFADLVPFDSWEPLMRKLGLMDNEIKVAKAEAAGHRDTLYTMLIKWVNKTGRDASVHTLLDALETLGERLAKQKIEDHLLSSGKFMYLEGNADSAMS

**Q.** For `CCCCc1ccc(NC(=O)c2cnccn2)cc1`, which activity is on record?
**A.** 53.3%

**Q.** For `COc1cc(C2Nc3ccccc3C(=O)N2c2ccc3c(c2)OCCO3)ccc1OCC(C)C` (stereo not drawn), which activity is on record?
**A.** 64.9%

**Q.** With `CCN1CCN(Cc2ccc(NC(=O)c3ccc(C)c(NC(=O)c4c[nH]c5cc(C(F)(F)F)ccc5c4=O)c3)cc2C(F)(F)F)CC1` as the compound, how does the activity read?
**A.** 98.8%

**Q.** For `Cc1c(C(=O)N2CCc3ccccc32)oc2ccccc12`, which activity is on record?
**A.** 48.2%

**Q.** With `CSc1nnc(NC(=O)c2ccc3c(c2)OCO3)s1` as the compound, how does the activity read?
**A.** 76.5%

**Q.** For `O=C(CCl)N1c2ccccc2SCC1c1ccccc1` (stereo not drawn), which activity is on record?
**A.** 99.4%

**Q.** With `COc1ccc(/C(N)=N/OC(=O)c2c(-c3ccccc3Cl)noc2C)cc1OC` as the compound, how does the activity read?
**A.** 99.1%

**Q.** With `C/C(=N\NC(=O)c1ccccn1)c1ccc(Cl)cc1` as the compound, how does the activity read?
**A.** 44%

**Q.** For `COc1ccc2nc(N3C(=O)CNC3=S)sc2c1`, which activity is on record?
**A.** 51.8%

**Q.** Which activity does the source give for `O=C(CCl)N1CCN(S(=O)(=O)c2ccc3ccccc3c2)CC1` here?
**A.** 94.9%

**Q.** Which activity does the source give for `CCCc1cc(=O)[nH]c(SCC(=O)Nc2cc(S(=O)(=O)N3CCCCC3)ccc2C)n1` here?
**A.** 3.67%

**Q.** With `O=C1Nc2ccccc2N(C(=O)c2ccc3ccccc3c2)C1c1nc2ccccc2[nH]1` (stereo not drawn) as the compound, how does the activity read?
**A.** 48.1%

**Q.** Which activity does the source give for `Cc1onc(-c2ccccc2Cl)c1C(=O)O/N=C(\N)c1cccc([N+](=O)[O-])c1` here?
**A.** 92.2%

**Q.** Which activity does the source give for `Cc1ccc(C(=O)O/N=C(\N)c2ccc(Br)cc2)cc1C` here?
**A.** 82.5%

**Q.** With `O=[N+]([O-])c1c(Nc2ccccc2O)cc(Cl)c2nonc12` as the compound, how does the activity read?
**A.** 63.9%

**Q.** For `CN(C)c1cccc(C(=O)N/N=C/c2ccccc2F)c1`, which activity is on record?
**A.** 82.8%

**Q.** Which activity does the source give for `CCCCNC(=O)c1ccc(Cn2c(=S)[nH]c3c([nH]c4ccc(OC)cc43)c2=O)cc1` here?
**A.** 76.7%

**Q.** With `Cc1nn(-c2ccccc2Cl)c(Cl)c1/C=N/Nc1cccc(C(=O)O)c1` as the compound, how does the activity read?
**A.** 68.9%

**Q.** For `COc1cccc(Nc2nc(N)nc(CCl)n2)c1`, which activity is on record?
**A.** 98.4%

**Q.** Which activity does the source give for `COCCNC(=O)c1ccc2c3n(nc2c1)-c1ccccc1CO3` here?
**A.** 67.6%

**Q.** With `CCCCn1c(SCC(=O)Nc2nnc(CC)s2)nc2c1c(=O)n(C)c(=O)n2C` as the compound, how does the activity read?
**A.** 68%

**Q.** For `O=C(Nc1ccc2nc3ccccc3nc2c1)c1ccccc1`, which activity is on record?
**A.** 47%

**Q.** Which activity does the source give for `Cc1ccc(C(=O)Nc2ccc3c(c2)OCO3)cc1` here?
**A.** 75.8%

**Q.** For `CCCCCc1c(-c2ccc(OC)c(OC)c2)ncn1CCc1ccccc1OC`, which activity is on record?
**A.** 22.7%

**Q.** For `Brc1ccc(-c2cn3ccccc3n2)cc1`, which activity is on record?
**A.** 50.8%

**Q.** With `COc1ccc(NC(=O)N2CCc3ccccc32)cc1` as the compound, how does the activity read?
**A.** 64.4%

**Q.** With `COc1ccc(NC(=O)c2ccc3c(c2)OCCO3)cc1OC` as the compound, how does the activity read?
**A.** 51.8%

**Q.** For `CCOC(=O)c1sc(NC(=O)c2ccccc2)cc1C`, which activity is on record?
**A.** 59.1%

**Q.** Which activity does the source give for `CC(C)(C)OC(=O)NCCCC[C@H](NC(=O)c1[nH]cnc1C(=O)N[C@@H](Cc1ccccc1)C(=O)OC(C)(C)C)C(=O)OC(C)(C)C` here?
**A.** 84%

**Q.** Which activity does the source give for `NNc1nc(-c2ccccc2)nc2sc3c(c12)CCCC3` here?
**A.** 57.2%

**Q.** For `Cc1nc2c(-c3ccc(F)cc3)cnn2c(N)c1-c1ccccc1`, which activity is on record?
**A.** 88.4%

**Q.** With `COC(=O)c1sc(NC(=S)NC(=O)c2cccc(C)c2)nc1C` as the compound, how does the activity read?
**A.** 46.2%

**Q.** Which activity does the source give for `O=C1c2ccccc2NC(c2ccccc2)N1/N=C/c1ccccc1` (stereo not drawn) here?
**A.** 52.5%

**Q.** For `Cc1cc(N/N=C/c2ccccc2Cl)nc(NCc2ccccc2)n1`, which activity is on record?
**A.** 37.5%

**Q.** For `Cc1cccc(-n2ncc3c(N4CCC(C)CC4)ncnc32)c1`, which activity is on record?
**A.** 44.7%

**Q.** With `COc1cccc(NC(=O)Nc2ccc3c(c2)nc(C)n3C)c1` as the compound, how does the activity read?
**A.** 83.7%

**Q.** Which activity does the source give for `Cc1cccc(N(Cc2ccccc2)C(=O)CCl)c1` here?
**A.** 99%

**Q.** For `O=C(Nc1cccc(O)c1)c1cc(-c2ccccc2Cl)on1`, which activity is on record?
**A.** 82.2%

**Q.** With `CCc1nnc(NC(=O)CSc2nc3c(cc2C#N)CCCC3)s1` as the compound, how does the activity read?
**A.** 62.8%

System: not listed separately
Assay: as above
Conditions: NB7 neuroblastoma + caspase-8, without TRAIL, luminescence viability, without TRAIL, mean of runs, at 10 µM

**Q.** Which activity does the source give for `CCCCc1ccc(NC(=O)c2cnccn2)cc1` here?
**A.** 45.1%

**Q.** Which activity does the source give for `COc1cc(C2Nc3ccccc3C(=O)N2c2ccc3c(c2)OCCO3)ccc1OCC(C)C` (stereo not drawn) here?
**A.** 63.5%

**Q.** Which activity does the source give for `CCN1CCN(Cc2ccc(NC(=O)c3ccc(C)c(NC(=O)c4c[nH]c5cc(C(F)(F)F)ccc5c4=O)c3)cc2C(F)(F)F)CC1` here?
**A.** 98.8%

**Q.** Which activity does the source give for `Cc1c(C(=O)N2CCc3ccccc32)oc2ccccc12` here?
**A.** 41%

**Q.** With `CSc1nnc(NC(=O)c2ccc3c(c2)OCO3)s1` as the compound, how does the activity read?
**A.** 78.7%

**Q.** With `O=C(CCl)N1c2ccccc2SCC1c1ccccc1` (stereo not drawn) as the compound, how does the activity read?
**A.** 98.9%

**Q.** With `COc1ccc(/C(N)=N/OC(=O)c2c(-c3ccccc3Cl)noc2C)cc1OC` as the compound, how does the activity read?
**A.** 98.8%

**Q.** Which activity does the source give for `C/C(=N\NC(=O)c1ccccn1)c1ccc(Cl)cc1` here?
**A.** 46%

**Q.** Which activity does the source give for `COc1ccc2nc(N3C(=O)CNC3=S)sc2c1` here?
**A.** 49.4%

**Q.** Which activity does the source give for `O=C(CCl)N1CCN(S(=O)(=O)c2ccc3ccccc3c2)CC1` here?
**A.** 64.7%

**Q.** For `CCCc1cc(=O)[nH]c(SCC(=O)Nc2cc(S(=O)(=O)N3CCCCC3)ccc2C)n1`, which activity is on record?
**A.** -4.17%

**Q.** With `O=C1Nc2ccccc2N(C(=O)c2ccc3ccccc3c2)C1c1nc2ccccc2[nH]1` (stereo not drawn) as the compound, how does the activity read?
**A.** 43.4%

**Q.** Which activity does the source give for `Cc1onc(-c2ccccc2Cl)c1C(=O)O/N=C(\N)c1cccc([N+](=O)[O-])c1` here?
**A.** 93.3%

**Q.** For `Cc1ccc(C(=O)O/N=C(\N)c2ccc(Br)cc2)cc1C`, which activity is on record?
**A.** 88.2%

**Q.** With `O=[N+]([O-])c1c(Nc2ccccc2O)cc(Cl)c2nonc12` as the compound, how does the activity read?
**A.** 98.3%

**Q.** For `CN(C)c1cccc(C(=O)N/N=C/c2ccccc2F)c1`, which activity is on record?
**A.** 73.2%

**Q.** With `CCCCNC(=O)c1ccc(Cn2c(=S)[nH]c3c([nH]c4ccc(OC)cc43)c2=O)cc1` as the compound, how does the activity read?
**A.** 63.2%

**Q.** For `Cc1nn(-c2ccccc2Cl)c(Cl)c1/C=N/Nc1cccc(C(=O)O)c1`, which activity is on record?
**A.** 62.9%

**Q.** Which activity does the source give for `COc1cccc(Nc2nc(N)nc(CCl)n2)c1` here?
**A.** 92%

**Q.** Which activity does the source give for `COCCNC(=O)c1ccc2c3n(nc2c1)-c1ccccc1CO3` here?
**A.** 82%

**Q.** With `CCCCn1c(SCC(=O)Nc2nnc(CC)s2)nc2c1c(=O)n(C)c(=O)n2C` as the compound, how does the activity read?
**A.** 70.1%

**Q.** With `O=C(Nc1ccc2nc3ccccc3nc2c1)c1ccccc1` as the compound, how does the activity read?
**A.** 32.9%

**Q.** With `Cc1ccc(C(=O)Nc2ccc3c(c2)OCO3)cc1` as the compound, how does the activity read?
**A.** 63%

**Q.** For `CCCCCc1c(-c2ccc(OC)c(OC)c2)ncn1CCc1ccccc1OC`, which activity is on record?
**A.** 30.2%

**Q.** For `Brc1ccc(-c2cn3ccccc3n2)cc1`, which activity is on record?
**A.** 62.2%

**Q.** Which activity does the source give for `COc1ccc(NC(=O)N2CCc3ccccc32)cc1` here?
**A.** 64%

**Q.** For `COc1ccc(NC(=O)c2ccc3c(c2)OCCO3)cc1OC`, which activity is on record?
**A.** 51.2%

**Q.** With `CCOC(=O)c1sc(NC(=O)c2ccccc2)cc1C` as the compound, how does the activity read?
**A.** 54.5%

**Q.** Which activity does the source give for `CC(C)(C)OC(=O)NCCCC[C@H](NC(=O)c1[nH]cnc1C(=O)N[C@@H](Cc1ccccc1)C(=O)OC(C)(C)C)C(=O)OC(C)(C)C` here?
**A.** 64.7%

**Q.** With `NNc1nc(-c2ccccc2)nc2sc3c(c12)CCCC3` as the compound, how does the activity read?
**A.** 54.4%

**Q.** With `Cc1nc2c(-c3ccc(F)cc3)cnn2c(N)c1-c1ccccc1` as the compound, how does the activity read?
**A.** 86.9%

**Q.** With `COC(=O)c1sc(NC(=S)NC(=O)c2cccc(C)c2)nc1C` as the compound, how does the activity read?
**A.** 33.2%

**Q.** Which activity does the source give for `O=C1c2ccccc2NC(c2ccccc2)N1/N=C/c1ccccc1` (stereo not drawn) here?
**A.** 40.1%

**Q.** Which activity does the source give for `Cc1cc(N/N=C/c2ccccc2Cl)nc(NCc2ccccc2)n1` here?
**A.** 34.1%

**Q.** For `Cc1cccc(-n2ncc3c(N4CCC(C)CC4)ncnc32)c1`, which activity is on record?
**A.** 34.7%

**Q.** With `COc1cccc(NC(=O)Nc2ccc3c(c2)nc(C)n3C)c1` as the compound, how does the activity read?
**A.** 82.8%

**Q.** With `Cc1cccc(N(Cc2ccccc2)C(=O)CCl)c1` as the compound, how does the activity read?
**A.** 99.1%

**Q.** Which activity does the source give for `O=C(Nc1cccc(O)c1)c1cc(-c2ccccc2Cl)on1` here?
**A.** 78%

**Q.** With `CCc1nnc(NC(=O)CSc2nc3c(cc2C#N)CCCC3)s1` as the compound, how does the activity read?
**A.** 72.3%
